Assay results: the OligoGym collection

What follows are sequences tested against SLC22A8 (assay: pooled miR-30 sensor sort-seq; sequence = guide strand). Settings: shRNA.
Note: reference of the scale not given here.

| Sequence | sensor-assay potency score (higher = more potent) |
| --- | --- |
| TCTGTCACAATGGAGTCCTTGG | -1.04 |
| TTTGTTGGAGTTGCACACCAAG | -1.22 |
| TTGCACACCAAGTCCCACTCTG | 0.471 |
| TTCACTTGTGTAGAGGAAGAGG | -0.683 |
| AACTATAGTAGGCAAAACCGGT | -1.07 |
| TATAGTAGGCAAAACCGGTAGC | 0.235 |
| TTCCACATTCAAGATGACGGTG | -0.373 |
| TAATTCACTTGTGTAGAGGAAG | -0.618 |
| TTGAAGACAGCCACCCGCCGGA | -0.0956 |
| TTGAGTTTGAGCTCCTCCAAGC | -1.05 |
| TTTCCAGACAAGACCAACCAGC | -0.636 |
| TTCTTCCACACCCATAGCCAAA | -1.71 |

The sequences below were run against SLC23A2 in the same assay as above. Settings: shRNA.

| Sequence | sensor-assay potency score (higher = more potent) |
| --- | --- |
| TTCTGTTGAACTTCCAGCCTCC | 0.654 |
| TAAATCATGTCTGATCGCTGGG | 0.763 |
| TTCTTGGATTTATAAATCGGGA | -1.08 |
| TTCTGTCTGAGGTAACTTGGAA | -0.6 |
| TATGGAACCTTAAACCACGGGG | -0.198 |
| TTCCGTAGTGTAGATCGCCATG | -1.38 |
| TAATACTAGGAATATTGTCAGC | -0.987 |
| TTGTCTGTAGCAAAGTAGTGAT | -0.911 |
| TAAATCAATGAACTGCAGGTTA | 0.267 |
| TTCAACACTTGATCGATTCCTG | 0.272 |
| TATAAATCATGTCTGATCGCTG | 0.473 |
| TATGCCATCAAGAACACAGGAG | 0.397 |

These sequences were tested against SLC25A18 in the same assay as above. Settings: shRNA.

| Sequence | sensor-assay potency score (higher = more potent) |
| --- | --- |
| TTGAGGTAGCACTACAACGCAG | -1.18 |
| TGAGGTAGCACTACAACGCAGA | -0.364 |
| TTAAGGTTGGCAAACAGTGGGA | -0.285 |
| TTCTATTGTGACTACCTGTTAA | -0.81 |
| TTAAAATACAGAAACAACCCTT | 0.611 |
| TTAACAATGCTAAATCCTCAAG | -1.35 |
| TAAAATACAGAAACAACCCTTC | 0.73 |
| TTCGAGTTTTCAGAACATCTAG | -0.224 |
| TCAAACTAGGTGCTGACTCTGA | -0.384 |
| TCGAGTTTTCAGAACATCTAGA | -0.0433 |
| TTGGTCTCAAACTAGGTGCTGA | -0.0245 |
| TTTCAGAACATCTAGAGGCGTC | 0.0336 |
